According to the supplement of paper PMC6555819:

Tests used:
Test in all cases: PBM binding z-score (relative to random genomic background probes); higher = stronger binding; sequences stand for … in GC…GCGATTGACAGCGTAGAATGAAGG
[1] = test system: FXR:RXRa (NR concentration 270 nM, RXRa partner concentration 90 nM)
Summary of the method: (§1)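 Ligand-free nuclear receptor dimers were applied to custom Agilent 4×180K protein-binding microarrays whose double-stranded probes carried direct-repeat seeds, single-nucleotide variants, half-site ablations and random human genomic background sequences in 34-nt variable regions. Incubation lasted 1 h. Binding z-scores were computed against the random background probes from regression-normalized fluorescence.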

[2] = test system: LXRa:RXRa (NR concentration 270 nM, RXRa partner concentration 90 nM)
Summary of the method: as §1

[3] = test system: LXRa homodimer (NR concentration 270 nM)
Summary of the method: as §1

[4] = test system: LXRb:RXRa (NR concentration 270 nM, RXRa partner concentration 90 nM)
Summary of the method: as §1

[5] = test system: LXRb homodimer (NR concentration 270 nM)
Summary of the method: as §1

[6] = test system: PPARa:RXRa (NR concentration 270 nM, RXRa partner concentration 90 nM)
Summary of the method: as §1

[7] = test system: PPARg:RXRa (NR concentration 180 nM, RXRa partner concentration 90 nM)
Summary of the method: as §1

[8] = test system: PPARg:RXRa 270nM:90nM, anti-RXR (NR concentration 270 nM, RXRa partner concentration 90 nM)
Summary of the method: as §1

[9] = test system: PPARg:RXRa 30nM:10nM, anti-RXR (NR concentration 30 nM, RXRa partner concentration 10 nM)
Summary of the method: as §1

[10] = test system: PPARg:RXRa 90nM:30nM, anti-RXR (NR concentration 90 nM, RXRa partner concentration 30 nM)
Summary of the method: as §1

[11] = test system: PPARg:RXRa DBDmut IVT, anti-RXR (DBD mutation: RXRa K156A/R161A, NR concentration 270 nM, RXRa partner concentration 90 nM)
Summary of the method: as §1

[12] = test system: PPARg:RXRa IVT, anti-PPARg (NR concentration 270 nM, RXRa partner concentration 90 nM)
Summary of the method: as §1

[13] = test system: PPARg DBDmut:RXRa IVT, anti-PPARg (DBD mutation: PPARg1 K132A/R137A, NR concentration 270 nM, RXRa partner concentration 90 nM)
Summary of the method: as §1

[14] = test system: PPARg DBDmut IVT, anti-PPARg (DBD mutation: PPARg1 K132A/R137A, NR concentration 270 nM)
Summary of the method: as §1

[15] = test system: PPARg homodimer (NR concentration 180 nM)
Summary of the method: as §1

[16] = test system: PXR:RXRa (NR concentration 270 nM, RXRa partner concentration 90 nM)
Summary of the method: as §1

[17] = test system: PXR homodimer (NR concentration 270 nM)
Summary of the method: as §1

[18] = test system: RARa:RXR (NR concentration 270 nM, RXRa partner concentration 90 nM)
Summary of the method: as §1

[19] = test system: RARa homodimer (NR concentration 270 nM)
Summary of the method: as §1

[20] = test system: RARb:RXRa (NR concentration 270 nM, RXRa partner concentration 90 nM)
Summary of the method: as §1

Row | Sequence | PBM binding z-score [1] | PBM binding z-score [2] | PBM binding z-score [3] | PBM binding z-score [4] | PBM binding z-score [5] | PBM binding z-score [6] | PBM binding z-score [7] | PBM binding z-score [8] | PBM binding z-score [9] | PBM binding z-score [10] | PBM binding z-score [11] | PBM binding z-score [12] | PBM binding z-score [13] | PBM binding z-score [14] | PBM binding z-score [15] | PBM binding z-score [16] | PBM binding z-score [17] | PBM binding z-score [18] | PBM binding z-score [19] | PBM binding z-score [20]
1 | TAGCCTAGGTCAGATCGGGTCAGTATACGCTATA | 2.96 | 2.75 | 0.202 | 2.43 | -0.00739 | 2.8 | 1.19 | 1.5 | 0.171 | 1.08 | 0.599 | 2.06 | -0.409 | 0.264 | 0.633 | 4.16 | -0.399 | 2.21 | -0.275 | 3.55
2 | GCGACTGGGGCAAAGCAGGTGACCATAAGGTTGG | -0.334 | -0.7 | -0.835 | -0.574 | -1.48 | 1.09 | 0.993 | 1.27 | -0.349 | 0.239 | 4.22 | 3.65 | -0.66 | -0.849 | 0.17 | -0.318 | -0.7 | 0.805 | -0.538 | 0.913
3 | CTCGAAAGGTCGTACTCAGGTGAGTATACCAAAC | 5.55 | 4 | 0.513 | 3.59 | 0.9 | 4.59 | 2.86 | 3.85 | 1.33 | 2.46 | 1.03 | 1.95 | 0.751 | 1.1 | 2.32 | 3.69 | 0.0401 | 4.62 | 0.162 | 3.75
4 | TCTTGTAGATCAAACGTTAAGAAAGCCGAAGCCT | 0.211 | 0.363 | -0.0781 | 0.18 | -0.0447 | 0.988 | 0.748 | 3.17 | 3.27 | 3.48 | 2.23 | 0.376 | 0.781 | 0.516 | -0.0553 | 0.00909 | -0.155 | 0.0712 | -0.409 | -0.19
5 | CCTAGTTGGTCAGGAGGTCACGCACCGGATATGA | 4.29 | 4.22 | 2.24 | 3.81 | 0.661 | 4.65 | 4.41 | 4.64 | 2.02 | 3.5 | 1.74 | 4.03 | 0.246 | -0.0131 | 3.74 | 4.85 | 1.04 | 5.52 | 2.11 | 4.06
6 | CCTCGGAGGACAATAGGAGGTCAGAGCTGCCAGA | 0.746 | 2.4 | 3.23 | 1.38 | -0.2 | 1.87 | 0.443 | 0.389 | -0.612 | -0.255 | -0.0175 | 0.979 | -0.47 | -1.32 | 1.01 | 1.76 | 0.364 | 2.08 | -0.149 | 2.29
7 | TCATATAGGTAAAAGGTGAAAGTAGGTGTGGTAA | 2.28 | 2.13 | 0.449 | 2.3 | 0.226 | 5.4 | 9.14 | 8.72 | 8.11 | 9.43 | 5.54 | 5.11 | 1.51 | 2.06 | 2.38 | 2.11 | 0.728 | 3.45 | 2.24 | 2.06
